Test systems include SR leukemia; RPMI-8226 leukemia; OVCAR-8 ovarian; OVCAR-5 ovarian; OVCAR-4 ovarian; SK-OV-3 ovarian; IGROV1 ovarian; HS 578T breast; NCI/ADR-RES ovarian; T-47D breast; BT-549 breast; MDA-MB-435 melanoma; SW-620 colon; MCF7 breast; HCT-116 colon; HCC-2998 colon; KM12 colon; OVCAR-3 ovarian.
What all share (test): NCI-60 one-dose screen, 48 h (100 = growth as untreated, 0 = no growth, -100 = all killed)
What all share (conditions): 10 µM unless noted

About 83,000 compounds went through this panel and 20% of them were active in at least one assay; those are over-represented in the sample as a whole.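 Assay: single dose, 48 h. Readout: percent growth (0 = no net growth; negative = cell death). Active: <10.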 Unmarked numbers belong to inactive results. Calls of active or inactive are those of the source.

Regarding `Cc1cccc(NC(=O)c2sc3nc4c(cc3c2N)CCCC4)c1`, the growth was 17.3% in the assay on SR leukemia; 12.7% with RPMI-8226 leukemia; 52.1% with OVCAR-8 ovarian; 64.9% in the assay on OVCAR-5 ovarian; 71.7% in the assay with OVCAR-4 ovarian; 44% in the assay with SK-OV-3 ovarian. Besides, the growth was 54.6% in the assay on IGROV1 ovarian; 59.5% in the assay with HS 578T breast; 11.1% in the assay on NCI/ADR-RES ovarian; 53.5% in the assay on T-47D breast; 50.8% in the assay with BT-549 breast; -22.9% (active) in the assay with MDA-MB-435 melanoma. For the same molecule, the growth was 36% with SW-620 colon; 11.3% with MCF7 breast; 22.3% with HCT-116 colon; 70.6% in the assay on HCC-2998 colon; 22.9% with KM12 colon.
Regarding `COc1cc(Cn2c(SCC(=O)Nc3cc(OC)c(OC)c(OC)c3)nc3ccccc3c2=O)cc(OC)c1OC`, the growth in the assay on SR leukemia is 66.6%; in the assay on RPMI-8226 leukemia, 96%; in the assay with OVCAR-8 ovarian it was 81%; in the assay with OVCAR-5 ovarian it was 88.8%; in the assay on OVCAR-4 ovarian it was 89.8%; with SK-OV-3 ovarian it was 51.2%. The growth in the assay on IGROV1 ovarian was 72.6%; in the assay with HS 578T breast it was 48.4%; in the assay on NCI/ADR-RES ovarian, 99.5%; in the assay on T-47D breast, 77%; in the assay with BT-549 breast, 65.2%; in the assay with MDA-MB-435 melanoma, 102%. The growth with SW-620 colon was 91.7%; with MCF7 breast, 95.3%; in the assay with HCT-116 colon, 58.3%; in the assay on HCC-2998 colon it was 124%; with KM12 colon it was 99.1%.
Take `CCCn1c(=S)sc2c(Cl)nc(C)nc21`: the growth is 123% in the assay with SR leukemia; 99.1% in the assay on RPMI-8226 leukemia; 105% in the assay on OVCAR-8 ovarian; 109% with OVCAR-5 ovarian; 85.5% in the assay with OVCAR-4 ovarian; 90.5% in the assay with SK-OV-3 ovarian. Besides, the growth in the assay on OVCAR-3 ovarian is 88.6%; with HS 578T breast, 36.8%; with NCI/ADR-RES ovarian it was 106%; in the assay on T-47D breast, 104%; in the assay with BT-549 breast it was 42.9%; with MDA-MB-435 melanoma it was 104%. Further, the growth with SW-620 colon was 102%; in the assay on MCF7 breast it was 46.7%; in the assay on HCT-116 colon, 104%; with HCC-2998 colon, 111%; in the assay with KM12 colon, 104%.
In the case of `COc1cc(CNC(=O)CCSc2nc3ccccc3c(=O)n2Cc2cc(OC)c(OC)c(OC)c2)cc(OC)c1OC`, the growth was 11.1% in the assay with SR leukemia; 39.2% in the assay with RPMI-8226 leukemia; 48.2% in the assay with OVCAR-8 ovarian; 68.3% with OVCAR-5 ovarian; 58.9% in the assay on OVCAR-4 ovarian; 27.3% in the assay with SK-OV-3 ovarian. The growth in the assay on IGROV1 ovarian is 51.3%; in the assay on HS 578T breast, 57.4%; in the assay on NCI/ADR-RES ovarian it was 17.4%; in the assay on T-47D breast it was 29.3%; in the assay on BT-549 breast, 48.3%; in the assay with MDA-MB-435 melanoma it was -28.7% (active). Further, the growth was 23.9% with SW-620 colon; 15.4% with MCF7 breast; 17% in the assay on HCT-116 colon; 86% in the assay on HCC-2998 colon; 17.3% with KM12 colon.
Take `CCC1CCc2nc3sc(C(=O)Nc4cccc(C)c4)c(N)c3cc2C1` (stereo not drawn): the growth in the assay on SR leukemia was 11%; in the assay on RPMI-8226 leukemia it was 56.5%; in the assay with OVCAR-8 ovarian, 94.2%; in the assay with OVCAR-5 ovarian, 105%; with OVCAR-4 ovarian, 85%; in the assay on SK-OV-3 ovarian, 96.9%. The growth in the assay on IGROV1 ovarian was 95.8%; in the assay with HS 578T breast it was 87.7%; in the assay on NCI/ADR-RES ovarian, 76%; with T-47D breast, 96.9%; with BT-549 breast it was 86.1%; in the assay on MDA-MB-435 melanoma, -15.9% (active). In addition, the growth with SW-620 colon was 53.2%; in the assay on MCF7 breast, 18.7%; in the assay on HCT-116 colon, 83.8%; in the assay on HCC-2998 colon it was 100%; in the assay on KM12 colon it was 48.5%.
Take `C=C1C(=O)O[C@H]2[C@H]1CC/C(COC(=O)NCc1cc(OC)cc(OC)c1)=C\CC[C@@]1(C)O[C@@H]21`: the growth is 3.61% (active) in the assay with SR leukemia; 5.14% (active) in the assay with RPMI-8226 leukemia; -9.79% (active) in the assay on OVCAR-8 ovarian; 18.1% in the assay with OVCAR-5 ovarian; 9.29% (active) in the assay on OVCAR-4 ovarian; 81.7% in the assay with SK-OV-3 ovarian. Also, the growth is -76.8% (active) in the assay with OVCAR-3 ovarian; 37.1% in the assay on HS 578T breast; 63.4% in the assay with NCI/ADR-RES ovarian; -8.17% (active) in the assay on T-47D breast; -5.77% (active) in the assay on BT-549 breast; -29.1% (active) in the assay with MDA-MB-435 melanoma. The growth is -50.5% (active) with SW-620 colon; 0.19% (active) with MCF7 breast; -60.4% (active) with HCT-116 colon; 63.8% in the assay with HCC-2998 colon; 45.1% in the assay with KM12 colon.
As to `O=C(c1c[nH]c2ccccc12)C(Sc1nc2ccccc2c(=O)[nH]1)c1ccccc1` (stereo not drawn), the growth was 67.9% in the assay with SR leukemia; 91.1% in the assay on RPMI-8226 leukemia; 93.3% in the assay with OVCAR-8 ovarian; 88% in the assay on OVCAR-5 ovarian; 95.9% in the assay with OVCAR-4 ovarian; 104% with SK-OV-3 ovarian. The growth in the assay with OVCAR-3 ovarian is 96.6%; in the assay with HS 578T breast it was 88.6%; in the assay with NCI/ADR-RES ovarian, 99.8%; in the assay on T-47D breast, 81%; with BT-549 breast, 87.2%; in the assay with MDA-MB-435 melanoma it was 115%. Moreover, the growth with SW-620 colon was 110%; in the assay with MCF7 breast, 101%; with HCT-116 colon, 95.1%; in the assay with HCC-2998 colon, 112%; with KM12 colon it was 106%.
As to `CCSc1nnc(NC(=O)COc2ccc(Cl)cc2C)s1`, the growth is 43.4% with SR leukemia; 94.6% in the assay with RPMI-8226 leukemia; 100% with OVCAR-8 ovarian; 96.2% with OVCAR-5 ovarian; 107% in the assay with OVCAR-4 ovarian; 93.5% in the assay on SK-OV-3 ovarian. The growth in the assay with OVCAR-3 ovarian is 94.8%; with HS 578T breast it was 101%; with NCI/ADR-RES ovarian, 106%; in the assay with T-47D breast it was 96%; with BT-549 breast, 110%; with MDA-MB-435 melanoma, 84%. Besides, the growth in the assay on SW-620 colon was 102%; with MCF7 breast, 91%; with HCT-116 colon it was 103%; in the assay on HCC-2998 colon, 131%; in the assay with KM12 colon, 109%.
In the case of `CC(=O)Nc1nc(C(=O)N2N=C(C)/C(=C/c3ccc(Cl)cc3)C2=O)cs1`, the growth in the assay on SR leukemia is 88.1%; in the assay with RPMI-8226 leukemia it was 103%; in the assay with OVCAR-8 ovarian, 103%; in the assay on OVCAR-5 ovarian, 110%; in the assay on OVCAR-4 ovarian it was 112%; in the assay on SK-OV-3 ovarian it was 108%. In addition, the growth in the assay on IGROV1 ovarian is 108%; with HS 578T breast, 114%; with NCI/ADR-RES ovarian, 109%; in the assay on T-47D breast it was 95.6%; with BT-549 breast, 97.4%; with MDA-MB-435 melanoma, 112%. Moreover, the growth with SW-620 colon is 109%; in the assay on MCF7 breast, 94.4%; in the assay with HCT-116 colon it was 99.9%; in the assay with HCC-2998 colon it was 104%; in the assay with KM12 colon, 101%.
